# Reference: the supplement of paper PMC9135407
# Several values for one entry are separate records, joined by “and”; a condition that tells them apart may be missing. Equal entries are not always repeated. Structures can show the parent of a compound that is named as a salt. The whole screen tested about 5,800 compounds, of which about 620 (11%) showed activity. The entries come from a sample that favours actives as a whole. A number with no mark means an inactive call.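 The calls were made as follows: active = score above a cut-off or among the top three wells of a plate; in these data no inactive exceeds 0.85.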
# Test system: primary human hepatic stellate cells (donor 1)
# Assay: scaled lipid accumulation score (0 = DMSO-like, 1 = nortriptyline-like); higher = stronger HSC inactivation (lipid re-accumulation), active = hit call of the paper
# Settings: 48 h
# [1] = library stock concentration: 10 mM
# [2] = library stock concentration: 80 uM
# [3] = library stock concentration: 400 uM
# [4] = library stock concentration: 2 mM
# [5] = library stock concentration: 3.33 mM
# [6] = library stock concentration: 1 mM
smiles,measurement,setting,value
Cn1c(-c2ccc3c(c2)OCO3)cc(=O)c2ccccc21 [Graveoline],scaled lipid accumulation score,,≤ 0
O=c1cc(-c2ccccc2F)[nH]c2cc3c(cc12)OCO3 [CHM-1 hydrate],scaled lipid accumulation score,[1],0.875 (active)
O=C(NC(NC(=S)Nc1ccc(F)c([N+](=O)[O-])c1)C(Cl)(Cl)Cl)C(c1ccccc1)c1ccccc1 (stereo not drawn),scaled lipid accumulation score,[2],≤ 0
same,scaled lipid accumulation score,[3],0.081
same,scaled lipid accumulation score,[4],0.01
same,scaled lipid accumulation score,[5],≤ -0.009
same,scaled lipid accumulation score,[1],0.019 and 0.171 and 0.352
O=C(NC1CCNCC1)c1n[nH]cc1NC(=O)c1c(Cl)cccc1Cl,scaled lipid accumulation score,[2],0.367
same,scaled lipid accumulation score,[3],0.117 and 0.282
same,scaled lipid accumulation score,[4],0.26 and 0.49
same,scaled lipid accumulation score,[5],0.109
same,scaled lipid accumulation score,[1],0.212 and 0.239 and 0.462
C[C@H](CCCO)[C@H]1CC[C@H]2[C@@H]3[C@H](O)C[C@H]4C[C@H](O)CC[C@]4(C)[C@H]3C[C@H](O)[C@]12C [Petromyzonol],scaled lipid accumulation score,[6],0.043
Cn1cc(-c2ccc(F)c(C(F)(F)F)c2)nc1C1CCN(c2ncnc3[nH]ncc23)CC1,scaled lipid accumulation score,[2],0.021
same,scaled lipid accumulation score,[3],0.015
same,scaled lipid accumulation score,[4],0.054
same,scaled lipid accumulation score,[1],0.371
CCc1ccc2c(O)c3c(cc2c1C(=O)OC)C(=O)c1c(O)ccc(O)c1C3=O [Bisanhydrorutilantinone],scaled lipid accumulation score,[1],0.11
CCCCC[C@@H](O)/C=C/[C@@H]1[C@@H](C/C=C\CCCC(=O)O)[C@@H](O)C[C@H]1O [15(R)-Prostaglandin F2.alpha.],scaled lipid accumulation score,[6],≤ 0
C=C1CC2(O)OC3(CC2C(C)C)C(C)CCC13 (stereo not drawn) [Curcumol],scaled lipid accumulation score,[5],≤ 0
same,scaled lipid accumulation score,[1],≤ 0
CCn1c2ccccc2c2cc(CNC)ccc21.Cl,scaled lipid accumulation score,[1],0.872 (active)
CCn1c2ccccc2c2cc(Nc3ccnc(NCCCN4CCOCC4)n3)ccc21,scaled lipid accumulation score,[5],0.673
same,scaled lipid accumulation score,[1],0.087
CCn1c(=O)[nH]c2ccccc21,scaled lipid accumulation score,[1],≤ -0.006
CCCCCCCC/C=C\CCCCCCCC(=O)NCCS(=O)(=O)O [N-Oleoyl Taurine],scaled lipid accumulation score,[6],0.011
C[C@@H](Oc1cc(-c2cnn(C3CCNCC3)c2)cnc1N)c1c(Cl)ccc(F)c1Cl [listing 1 of 2 here],scaled lipid accumulation score,[2],≤ 0
same,scaled lipid accumulation score,[3],0.145
same,scaled lipid accumulation score,[4],0.477
same,scaled lipid accumulation score,[1],0.242
C[C@@H](Oc1cc(-c2cnn(C3CCNCC3)c2)cnc1N)c1c(Cl)ccc(F)c1Cl [listing 2 of 2 here],scaled lipid accumulation score,[5],0.909 (active)
same,scaled lipid accumulation score,[1],0.863 (active)
CC(Oc1cc(-c2cnn(C3CCNCC3)c2)cnc1N)c1c(Cl)ccc(F)c1Cl [(S)-crizotinib],scaled lipid accumulation score,[5],0.504
same,scaled lipid accumulation score,[1],0.396
CCCCCCCCCCCCCCCCOC[C@H](COP(=O)([O-])OCC[N+]1(C)CCCC1)OC(C)=O [Pyrrolidino PAF C-16],scaled lipid accumulation score,[6],≤ 0
C[N+]1(C)CCCC1C(=O)O (stereo not drawn) [Stachydrine hydrochloride],scaled lipid accumulation score,,0.046
O=C(/C=C\n1cnc(-c2cc(C(F)(F)F)cc(C(F)(F)F)c2)n1)N1CC(F)(F)C1,scaled lipid accumulation score,[5],≤ -0.009
same,scaled lipid accumulation score,[1],0.294
CCCCC[C@](C)(O)/C=C/[C@@H]1[C@@H](C/C=C\CCCC(=O)OC)[C@@H](O)C[C@H]1O [15(S)-15-methyl Prostaglandin F2.alpha. methyl ester],scaled lipid accumulation score,[6],≤ 0
CC(Cc1ccccc1)(NC(=O)CN)c1ccccc1 (racemic),scaled lipid accumulation score,[1],0.922 (active)
CC(Cc1ccccc1)(NC(=O)CN)c1ccccc1 (stereo not drawn) [Remacemide hydrochloride],scaled lipid accumulation score,[1],0.479
CC(N)(Cc1ccc(O)cc1)C(=O)O (racemic) [DL-alpha-Methyl-p-tyrosine],scaled lipid accumulation score,[1],0.213
COc1ccc(-c2cc(=O)c3c(O)c(OC)c(OC)cc3o2)cc1O [Eupatorin],scaled lipid accumulation score,[1],0.725
CC(C)Cn1c(=O)n(C)c(=O)c2nc[nH]c21 [Isobutylmethylxanthine],scaled lipid accumulation score,library stock concentration: 9 mM,≤ 0
O=C[C@H](O)[C@@H](O)[C@H](O)CO [Xylose],scaled lipid accumulation score,[5],≤ 0
same,scaled lipid accumulation score,[1],0.028
CN1CCN(C2=Cc3ccccc3Oc3ccc(Cl)cc32)CC1.O=C(O)/C=C/C(=O)O,scaled lipid accumulation score,[1],1.01 (active)
CN1CC2c3ccccc3Oc3ccc(Cl)cc3C2C1 (stereo not drawn) [Asenapine],scaled lipid accumulation score,[5],0.156
same,scaled lipid accumulation score,[1],0.752
CN1CCN(C2=Nc3ccccc3Oc3ccc(Cl)cc32)CC1 [Loxapine Succinate],scaled lipid accumulation score,[5],≤ 0
same,scaled lipid accumulation score,[1],0.493
CN1CC2c3ccccc3Oc3ccc(Cl)cc3C2C1 (stereo not drawn) [Asenapine maleate],scaled lipid accumulation score,[1],0.772
CN1CCN(C2=Nc3ccccc3Oc3ccc(Cl)cc32)CC1,scaled lipid accumulation score,[1],0.608
CN1CCN(C2=Nc3ccccc3Oc3ccc(Cl)cc32)CC1 [Loxapine succinate],scaled lipid accumulation score,,0.3
same,scaled lipid accumulation score,library stock concentration: 4.5 mM,0.253
same,scaled lipid accumulation score,[1],0.708 and 0.486
CNc1nc(Nc2cnn(C3CCN(C4COC4)CC3F)c2Cl)ncc1C(F)(F)F (stereo not drawn),scaled lipid accumulation score,[5],≤ -0.009
same,scaled lipid accumulation score,[1],≤ 0
CCCCC(C)(O)CC=CC1C(O)CC(=O)C1CCCCCCC(=O)OC (stereo not drawn) [8-iso Misoprostol],scaled lipid accumulation score,[6],≤ 0
CCc1cncnc1N1CCN(Cc2nc3ccc(C(F)(F)F)cc3[nH]2)CC1,scaled lipid accumulation score,[2],≤ 0
same,scaled lipid accumulation score,[3],≤ 0
same,scaled lipid accumulation score,[4],≤ 0
same,scaled lipid accumulation score,[5],≤ 0
same,scaled lipid accumulation score,[1],0.077 and 0.419 and ≤ 0
CN1CCN(c2nc3cc(C(F)(F)F)ccc3n3cccc23)CC1.O=C(O)/C=C\C(=O)O [listing 1 of 2 here],scaled lipid accumulation score,[1],0.974 (active)
CN1CCN(c2nc3cc(C(F)(F)F)ccc3n3cccc23)CC1.O=C(O)/C=C\C(=O)O [listing 2 of 2 here],scaled lipid accumulation score,[1],1.15 (active)
CCCCC/C=C\C[C@@H](O)/C=C/c1cccc(C[C@@H](O)CCCCO)n1,scaled lipid accumulation score,library stock concentration: 100 uM,≤ -0.021
CCNC(=O)CCC/C=C\C[C@@H]1[C@@H](CC[C@@H](O)CCc2ccccc2)[C@H](O)C[C@@H]1O [Latanoprost ethyl amide],scaled lipid accumulation score,[6],≤ 0
